Bioassay records as filed in PubChem BioAssay.
ERG-DNA inh = qHTS for Small Molecule Inhibitors of the ERG Ets/DNA interaction | Transcriptional regulator ERG (Homo sapiens), P11308 | fluorescence polarization, His-ERG Ets domain / labelled DNA | Potency, µM (titrated, usually from 76.9 µM), without a hit: top-dose FP activity, negative = inhibition, hits mostly inhibitors | 370,000 tested, 0.028% active | AID 624246, 2012; active = well fitted inhibition curve with a large enough effect in the polarisation, with a control signal flat; inconclusive = small, poorly fitted or top-dose-only effect, or effect the other way, or a change in a side signal; inactive = no such curve, though single readings can be large or run the other way; the % refers to the polarisation;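 also: polarization taken with two DNA probes labelled with fluorescein and Texas red; % of control where 0% means no effect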
Target sequence (P11308 whole entry, looked up, the tested form may be a part): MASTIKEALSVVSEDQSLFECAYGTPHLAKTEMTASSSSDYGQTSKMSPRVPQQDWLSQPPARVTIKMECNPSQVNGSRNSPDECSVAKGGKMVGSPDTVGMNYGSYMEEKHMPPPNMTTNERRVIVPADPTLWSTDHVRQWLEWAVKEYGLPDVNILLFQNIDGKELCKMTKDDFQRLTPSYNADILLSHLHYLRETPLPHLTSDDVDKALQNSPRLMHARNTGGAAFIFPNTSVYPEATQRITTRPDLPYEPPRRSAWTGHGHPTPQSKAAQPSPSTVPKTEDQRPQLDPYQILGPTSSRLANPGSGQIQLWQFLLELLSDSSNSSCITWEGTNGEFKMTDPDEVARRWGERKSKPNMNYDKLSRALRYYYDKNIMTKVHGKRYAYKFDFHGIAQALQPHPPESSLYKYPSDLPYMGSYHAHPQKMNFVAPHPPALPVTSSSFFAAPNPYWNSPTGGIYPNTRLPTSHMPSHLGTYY
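His-tagged ERG Ets domain (1 uM in the protein solution; 300mM KCl, 50mM Tris-HCl, 1mM EDTA, 1mM DTT, pH 7.5) received compound, then a probe mix of 5 nM fluorescein-DNA and 100nM Texas-615-DNA. Fluorescence polarization was read for both dyes.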
TDP-43 yeast inh = qHTS of TDP-43 Inhibitors | Potency, µM (series often up to 46.1 µM), for inactives: top-dose growth rescue (activation), most hits filed as activators | AID 652104, 2013 | TDP-43 expressing yeast growth rescue, BacTiter-Glo, 24 h | 410,000 tested, 1.8% active; also: % of control where 0% means no effect; nearly all actives have a fitted effect of over 50% in size
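Luminescence from BacTiter-Glo reports growth of TDP-43-expressing yeast after 24 hr at 30 deg C with compound. Cells were raffinose-pregrown to mid-log, then seeded in galactose medium at OD600=0.02.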
Abeta yeast res = qHTS for compounds that reverse cellular toxicity of Amyloid beta (A-beta) peptide in yeast: Primary Screen | yeast expressing A-beta42, growth rescue, OD600, 48 h; response scale: 0% DMSO, 100% iron-clioquinol control | Potency, µM (top dose mostly 46.1 µM), usual class: activators | 410,000 tested, 0.063% active | AID 1347071, 2019; also: nearly all actives have a fitted effect of over 55% in size
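Yeast growth medium received pinned compounds, then yeast cells expressing toxic A-beta were added; plates incubated at 30 C for 48 hr. Growth read as absorbance at 600 nm, normalized to DMSO and equimolar FeCl3 plus clioquinol controls.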
aSyn rescue = qHTS of alpha-syn Inhibitors; Potency, µM (series often up to 46.1 µM), without a hit: at the highest dose growth rescue (activation), hits mostly activators; Yeast expressing alpha-synuclein, growth rescue, BacTiter-Glo, 24 h; 370,000 tested, 0.14% active; also: % of control where 0% means no effect; nearly all actives have a fitted effect of over 65% in size
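Galactose-induced alpha-syn yeast (OD600=0.02, raffinose-pregrown) + pinned cpd, 24 hr, 30 deg C; growth by BacTiter-Glo luminescence. Growth restoration scores as activation.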
FUS suppressor = qHTS for Suppressors of FUS Proteinopathy: Primary screen using FUS-linked yeast assay | AID 1347120, 2019 | 390,000 tested, 0.24% active | S. cerevisiae FUS-expressing, growth rescue, OD600, 24 h | Potency, µM (series often up to 76.6 µM), hits mostly activators;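 also: plate controls were DMSO vehicle for no effect and reference control for full effect; nearly all actives have a fitted effect of over 55% in size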
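Compound concentration series was pinned onto galactose-induced FUS-expressing yeast seeded at OD 0.005. Plates sat 24hr at 30C; absorbance at 600 nm gave growth. DMSO served as background control.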
Mito fusion act = qHTS Assay for Small Molecule Inhibitors of Mitochondrial Division or Activators of Mitochondrial Fusion | Potency, µM (highest dose often 46.1 µM), inactives show at the top dose growth rescue (activation), usual class: activators | 320,000 tested, 0.23% active | S. cerevisiae fusion-defective mutant growth rescue, CellTiterGlo 48 h; also: % of control where 0% means no effect; nearly all actives have a fitted effect of over 45% in size
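Read-out: ATP-based luminescence (CellTiterGlo, 10 min ambient) reporting growth of fusion-defective ts yeast after 48 hours at 37C on glycerol/ethanol YPEG medium in the presence of compound.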
* hit, by the source's call; i = inactive; u = inconclusive; x = no result given; [ ] = dose if it differs, or a comment. In the library only some 2.2% were active in any assay of this set; here they are far more common. Unless noted, calls follow the shape of the dose curve; as a rule, active = well fitted curve in the direction sought with a large enough effect; inconclusive = small, poorly fitted or top-dose-only effect, or another doubt; inactive = no such curve, though single readings can be large; an effect the other way counts as inactive or inconclusive. Potency is read from the fitted curve at half-maximal effect.

SMILES | ERG-DNA inh | TDP-43 yeast inh | Abeta yeast res | aSyn rescue | FUS suppressor | Mito fusion act
COc1ccc(O)c(/C=N/Nc2nc(Nc3ccccc3)nc(-n3nc(C)cc3C)n2)c1 | 2% | 22µM* | u | 8% | i | -3%
CC(=O)O[C@H]1CC[C@@]2(C)C(CCC3C2CC[C@]2(C)OC(=O)CCC32)C1 (some centres not stated) | -1% | 35µM* | i | 19% | i | 10%
COc1cccc(OCCNc2cc(N3CCOCC3)ccc2[N+](=O)[O-])c1 | 4% | 18µM* | i | 4% | i | 11%
Cc1ccccc1COC(=O)c1cc([N+](=O)[O-])ccc1N1CCOCC1 | -3% | 26% | i | 17% | i | 10%
O=C(c1cccs1)N1CCN(c2ccc([N+](=O)[O-])cc2F)CC1 | -12% | 21% | i | 2% | i | 1%
COc1cccc(CN2c3ccc(Br)cc3C(=O)CS2(=O)=O)c1 | 7% | 16µM* | i | -26% | u | -4%
Cc1nn(CC(=O)Nc2ccc3c(c2)OCCO3)c(C)c1[N+](=O)[O-] | 5% | 6.3µM* | i | 3% | i | x
CCCN(CC1CC1)c1c2c(nc3ncnn13)CCCC2 | x | x | x | x | i | x
CC(C)c1ccc([C@@H]2O[C@H](CCc3ccccc3)Cc3[nH][nH]c(=O)c32)cc1 | x | 16µM* | i | 1% | u | x
CC[C@@H](C)C(NC(=O)OC(C)(C)C)c1cn([C@@H](Cc2cc3ccccc3[nH]2)C(=O)N2CCN(C(=O)OC(C)(C)C)CC2)nn1 (some centres not stated) | -1% | -3% | i | 11% | 14µM* | -3%
C#CCOc1c(Br)cc(/C=C2/C(=O)ON=C2C)cc1OCC | -4% | 16µM* | u | 3% | i | 12%
Cc1cccc(C2=NN(c3ccccc3)[C@@H](C(=O)N3CCOC3=O)[C@@H]2c2ccc(F)cc2)c1 | 13% | 1% | i | 23% | 5.6µM* | x
COc1ccc(NC(=O)CN(C)C(=O)c2cn(-c3ccccc3)nc2-c2ccc(OC)cc2)cc1 | -3% | 14% | i | -23% | u | 10%
CCCCNC(=O)C1(C)CCCCN1C(=O)c1cccc(OC(F)(F)F)c1 (configuration not stated) | x | -18% | i | -20% | i | x
Cc1cc(C)c(C)c(S(=O)(=O)N2CCN(c3ncnc4ccccc34)CC2)c1C | -5% | 0% | i | 6% | i | 18µM*
CC(C)CC(NC(=O)OC(C)(C)C)c1cn([C@@H](CCCCNC(=O)OC(C)(C)C)C(=O)N2CCN(C(=O)OC(C)(C)C)CC2)nn1 (some centres not stated) | -20% | 1% | i | 0% | 7.9µM* | -3%
CCC(=O)N1CCc2cc(S(=O)(=O)NCCC(=O)NCc3ccc(OC)cc3)ccc21 | 10% | 18% | i | x | i | x
Cc1oc(-c2cccc(Cl)c2)nc1CS(=O)(=O)CC(=O)NCc1ccccc1Cl | -3% | 14% | i | x | i | x
Cc1cc(C)c(C#N)c(SCC(=O)c2cccs2)n1 | -4% | 2.8µM* | i | 12% | i | 11%
COc1ccc(NC(=O)COc2ccc(N(C)S(=O)(=O)c3ccc(Cl)cc3)cc2)cc1OC | x | 4% | i | 1% | x | 15%
CC1CCCCN1C(=S)NC(=O)c1ccco1 (configuration not stated) | x | 19% | i | 0% | x | -2%
Cc1cccc(N2CCN(C(=O)CS(=O)(=O)Cc3nc(-c4ccccc4C)oc3C)CC2C)c1 (configuration not stated) | -3% | 25µM* | i | x | u | x
CCOC(=O)C1CCN(C2=NC(=O)/C(=C/c3ccc(OC)c(OC)c3)S2)CC1 | -8% | u | i | 0% | i | -10%
O=C(COc1ccccc1)NNc1nc2c(F)cccc2s1 | 4% | 11% | i | 1% | i | -2%
Fc1c(F)c(F)c(CSc2nc3ccccc3[nH]2)c(F)c1F | -14% | 11µM* | i | -11% | i | 3%
SMILES | ERG-DNA inh | TDP-43 yeast inh | Abeta yeast res | aSyn rescue | FUS suppressor | Mito fusion act
Cc1ccc(Cl)cc1-n1ncc2c(NCCc3ccccc3)ncnc21 | -10% | 22µM* | i | x | i | x
COc1ccccc1CNC(=O)CSCc1nc(-c2ccc(OC)c(OC)c2)oc1C | -3% | 0% | i | x | i | x
COc1ccc([C@H]2CC(=O)C=C(c3ccc(C(F)(F)F)c(C(F)(F)F)c3)C2)cc1OC | -5% | 6% | i | 12% | i | -7%
CSc1nnc2c3cc(F)ccc3n(C)c2n1 | -7% | 6.3µM* | i | 2.8µM* | i | -3%
Cn1nc(C(C)(C)C)cc1C(=O)N1CCCCC1c1cc(C(=O)Nc2cccc3c2CCCC3)no1 (configuration not stated) | x | 7% | i | 8% | 32µM* | x
NC(=S)N/N=C/c1ccc(-n2nncc2-c2ccc(Cl)cc2)cc1 | 8% | -2% | i | -8% | i | 22µM*
CSc1nc2ccccc2n1Cc1cccc(F)c1 | -3% | 18µM* | i | 0% | i | -4%
Cn1nnnc1Sc1ncnc2scc(-c3ccc(Br)cc3)c12 | x | x | i | x | i | x
COc1cccc([C@@H]2NC(=O)C/C=C/[C@H](C)[C@H](c3cccc(OC)c3)NC(=O)C/C=C/[C@@H]2C)c1 | x | x | x | x | i | x
COc1ccc(F)cc1S(=O)(=O)Nc1ccc2c(c1)CCCN2C(=O)c1cccs1 | 1% | 22%[9.22 µM] | i | x | i | x
O=C(CC(=O)c1ccccc1O)c1cccc(F)c1 | 6% | -24% | i | 13µM* | x | -2%
CN1CCCC1(C)C(=O)NCc1ccc(F)cc1Cl (configuration not stated) | x | 12% | i | 1% | i | x
CC(C)(C)S(=O)N1Cc2cc(C(=O)NCc3ccc(Oc4ccccc4)cc3)nc(-c3cccc(-c4cc5ccccc5o4)c3)c2[C@@H]1CCO (some centres not stated) | x | 22µM* | i | -32% | 32µM* | x
c1ccc(-c2cc3ncc4c(n3n2)-c2ccccc2OC4)cc1 | -3% | 14% | i | x | i | x
CCOc1cccc(NC(=O)C2CC(=O)N(C)C(=Nc3cccc(OC)c3)S2)c1 (configuration not stated) | -4% | 35µM* | i | x | u | x
COc1ccc(NC(=O)O/N=C2/CCCc3ccc(OC)cc32)cc1 | -1% | 14µM* | i | -11% | i | 7%
COc1cc(/C=C/C(=O)OCC(=O)NCCC2=CCCCC2)cc(OC)c1OC | -6% | 35µM* | i | 14% | i | x
COc1cn(CC(=O)Nc2ccccc2)c(CN2CCCCC2)cc1=O | 3% | u | i | x | i | x
Cc1ccccc1Cn1ccc(-c2ccc3c(c2)OCO3)n1 | 1% | 18µM* | i | -8% | i | -3%
O=C(CBr)c1ccc(Oc2ccc(C(=O)C[n+]3ccccc3Cl)cc2)cc1 | x | x | x | 5% | x | x
O=C(Nc1nc(OCCN2CCCC2=O)cnc1/C=C\c1ccccc1)c1cc2ccccc2s1 | x | 19% | i | u | 40µM* | x
